Data: PubChem BioAssay (EPA / NIEHS)
Records with an inconclusive call do not appear. Activity calls are given as the source filed them. The calls were made as follows: active = hit-call score of the fitted dose curve at least 0.9, where 1 is the maximum; inconclusive = response in the unintended direction; inactive = score below 0.9.

Target: human Peroxisome Proliferator-activated Receptor alpha (PPARa), PPARA (gene 5465) (UniProt Q07869)
Experiment: ATG_PPARa_TRANS: Attagene TRANS-FACTORIAL HepG2 Assay for human Peroxisome Proliferator-activated Receptor alpha (PPARa) (AID 2283001)
How it was run: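 Cells (HepG2) are transfected with multiple reporter transcription units, exposed to chemical for 24 h, then total RNA is reverse-transcribed and amplified. Labelled products are quantified by capillary electrophoresis; induction is referenced to DMSO.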

Sequence of human Peroxisome Proliferator-activated Receptor alpha (PPARa), PPARA (gene 5465) (Q07869 whole entry, looked up): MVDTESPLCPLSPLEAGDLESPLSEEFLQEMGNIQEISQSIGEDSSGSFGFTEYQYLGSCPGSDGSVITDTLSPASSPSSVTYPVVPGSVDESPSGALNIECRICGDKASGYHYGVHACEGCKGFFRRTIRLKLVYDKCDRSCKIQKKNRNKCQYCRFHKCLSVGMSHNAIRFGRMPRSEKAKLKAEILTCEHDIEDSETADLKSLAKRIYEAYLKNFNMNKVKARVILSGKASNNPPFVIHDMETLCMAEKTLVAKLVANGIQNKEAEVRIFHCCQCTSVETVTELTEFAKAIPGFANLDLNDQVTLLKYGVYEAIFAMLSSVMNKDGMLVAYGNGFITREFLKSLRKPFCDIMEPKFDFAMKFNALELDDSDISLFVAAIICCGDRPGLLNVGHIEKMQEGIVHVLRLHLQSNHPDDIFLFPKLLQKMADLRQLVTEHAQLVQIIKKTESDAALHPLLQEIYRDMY

| Compound | outcome |
| --- | --- |
| O=C(O)CCCCC1CCSS1 (stereo not given) | inactive |
| O=S(=O)(O)NC1CCCCC1 | inactive |
| COc1ccc(OC)c(OC)c1 | inactive |
| CCCC[n+]1ccccc1 | inactive |
| C=C(C)C(=O)OCCOC(=O)CC(C)=O | inactive |
| CCCC(=O)OCCC(C)CCC=C(C)C (stereo not given) | inactive |
| C=CC(=O)OCCOCCOCC | inactive |
| COCCCOc1ccnc(CS(=O)c2nc3ccccc3[nH]2)c1C (stereo not given) | inactive |
| COc1nc(C)nc(N)n1 | inactive |
| C=CC(=O)NCOCC(C)C | inactive |

Target: Retinoic acid receptor alpha (Homo sapiens) (UniProt P10276)
Experiment: ATG_RARa_TRANS: Attagene TRANS-FACTORIAL HepG2 Assay for human Retinoic Acid Receptor alpha (RARa) (AID 2283005)
How it was run: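 HepG2 cells transiently transfected with multiple reporter units expressing chimeric RARα-GAL4 fusion, with GAL4-UAS-driven reporters. After 24 h compound exposure, reporter mRNA induction quantified by RT-PCR and capillary electrophoresis with fluorescent labeling; gain-of-signal fitted relative to DMSO control.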

Sequence of Retinoic acid receptor alpha (Homo sapiens) (P10276 whole entry, looked up): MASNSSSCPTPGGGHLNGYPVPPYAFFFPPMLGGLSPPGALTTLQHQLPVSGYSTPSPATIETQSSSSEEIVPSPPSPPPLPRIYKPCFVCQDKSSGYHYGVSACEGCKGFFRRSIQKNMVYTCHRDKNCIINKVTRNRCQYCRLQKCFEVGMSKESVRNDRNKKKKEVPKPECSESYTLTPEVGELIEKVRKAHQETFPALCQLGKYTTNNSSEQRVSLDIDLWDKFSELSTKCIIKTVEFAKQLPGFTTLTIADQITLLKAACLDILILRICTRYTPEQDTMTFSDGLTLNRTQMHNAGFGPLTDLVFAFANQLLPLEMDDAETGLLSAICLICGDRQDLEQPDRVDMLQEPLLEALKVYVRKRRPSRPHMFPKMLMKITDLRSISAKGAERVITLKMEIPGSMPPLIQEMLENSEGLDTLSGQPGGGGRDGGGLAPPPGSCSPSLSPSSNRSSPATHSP

| Compound | outcome |
| --- | --- |
| CCCCCCCCCCCCCCCC(=O)O | inactive |
| O=C(O)CCCCCCCC(=O)O | inactive |
| CCCC[n+]1ccccc1 | inactive |
| C=CC(=O)OCCOCCOCC | inactive |
| COCCCOc1ccnc(CS(=O)c2nc3ccccc3[nH]2)c1C (stereo not given) | inactive |

Target: Peroxisome proliferator-activated receptor gamma (Homo sapiens) (UniProt P37231)
Experiment: ATG_PPARg_TRANS: Attagene TRANS-FACTORIAL HepG2 Assay for human Peroxisome Proliferator-activated Receptor-gamma (PPARg) (AID 2283007)
How it was run: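 HepG2 cells are transiently transfected with GAL4-UAS reporter units driven by chimeric NR-Gal4 fusions and dosed for 24 h. Reporter mRNA is quantified by RT-PCR, 6-FAM labelling, HpaI digestion and capillary electrophoresis. Induction is scored against DMSO.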

Sequence of Peroxisome proliferator-activated receptor gamma (Homo sapiens) (P37231 whole entry, looked up): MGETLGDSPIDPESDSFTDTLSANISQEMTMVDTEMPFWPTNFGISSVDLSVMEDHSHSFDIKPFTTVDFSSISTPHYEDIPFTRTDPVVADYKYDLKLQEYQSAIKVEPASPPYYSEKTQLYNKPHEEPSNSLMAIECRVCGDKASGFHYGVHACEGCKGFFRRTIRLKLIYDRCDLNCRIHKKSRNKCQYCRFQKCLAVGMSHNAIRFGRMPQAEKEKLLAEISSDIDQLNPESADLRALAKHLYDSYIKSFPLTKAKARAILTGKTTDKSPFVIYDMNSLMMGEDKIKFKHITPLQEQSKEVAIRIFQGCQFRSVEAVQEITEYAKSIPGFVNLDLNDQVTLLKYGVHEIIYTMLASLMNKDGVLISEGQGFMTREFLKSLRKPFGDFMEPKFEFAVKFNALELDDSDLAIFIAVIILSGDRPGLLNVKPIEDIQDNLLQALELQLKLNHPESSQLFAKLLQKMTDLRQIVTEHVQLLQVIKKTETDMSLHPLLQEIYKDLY

| Compound | outcome | AC50 |
| --- | --- | --- |
| CCCCCCCCCCCCCC(=O)O | inactive | – |
| COc1ccc(O)cc1 | inactive | – |
| CCCC(C)C=O (stereo not given) | inactive | – |
| CCCCCC(=O)OCCc1ccccc1 | inactive | – |
| CC(C)C[C@H]1C(=O)N2CCC[C@H]2[C@]2(O)O[C@](NC(=O)[C@@H]3C=C4c5cccc6[nH]c(Br)c(c56)C[C@H]4N(C)C3)(C(C)C)C(=O)N12 | inactive | – |
| CC(C)(C#N)c1cc(Cn2cncn2)cc(C(C)(C)C#N)c1 | inactive | – |
| NCCCCCCN | inactive | – |
| CCC(C)CCCC(C)(C)O (stereo not given) | inactive | – |
| C=C(C)C1CCC(C)CC1O (stereo not given) | inactive | – |
| C=C(C)C(=O)Nc1ccc(Cl)c(Cl)c1 | – | 18.4 µM (active) |
| C=C(C)C(=O)O | inactive | – |
| O=C1CCc2ccccc2O1 | inactive | – |
| O=C1O[C@@H]2[C@@H](O)[C@H](O)O[C@@H]2[C@H]1O | inactive | – |
| Nc1nc2ccc([N+](=O)[O-])cc2s1 | – | 29.7 µM (active) |
| O=C(O)CCSCCC(=O)O | inactive | – |
| O=C(O)c1cccc(C(F)(F)F)c1 | inactive | – |
| CCCCc1ccc(N)cc1 | inactive | – |
| NC(N)=NC(=O)c1nc(Cl)c(N)nc1N | inactive | – |
| CCc1ccc(C=O)cc1 | inactive | – |

| Compound | outcome | AC50 |
| --- | --- | --- |
| c1ccc(CCCc2ccccn2)cc1 | – | 50.7 µM (active) |
| CCCCCCCCCCCCCCCC(=O)O | inactive | – |
| Cc1ccc(C(C)C)cc1O | inactive | – |
| CC(C)=CCCC(C)CC=O (stereo not given) | inactive | – |
| CCCc1ccccc1O | inactive | – |
| O=C(O)CCCCCCCC(=O)O | inactive | – |
| CC(CN1c2ccccc2Sc2ccccc21)N(C)C (stereo not given) | – | 47.8 µM (active) |
| CC(C)=CCCC(C)=CCCC(C)=CCO | – | 39.9 µM (active) |
| CC(C)=CCC[C@H](C)CC=O | inactive | – |
| O=C(O)CCCCC1CCSS1 (stereo not given) | inactive | – |
| O=S(=O)(O)NC1CCCCC1 | inactive | – |
| COc1ccc(OC)c(OC)c1 | inactive | – |
| C=C(C)C(=O)OCCOC(=O)CC(C)=O | inactive | – |
| CCCC(=O)OCCC(C)CCC=C(C)C (stereo not given) | – | 31 µM (active) |
| C=CC(=O)OCCOCCOCC | – | 17 µM (active) |
| COCCCOc1ccnc(CS(=O)c2nc3ccccc3[nH]2)c1C (stereo not given) | – | 31.3 µM (active) |
| COc1nc(C)nc(N)n1 | inactive | – |
| C=CC(=O)NCOCC(C)C | inactive | – |

Target: Nuclear receptor subfamily 1 group I member 2 (Homo sapiens) (UniProt O75469)
Experiment: ATG_PXR_TRANS: Attagene TRANS-FACTORIAL HepG2 Assay for human Pregnane X Receptor (PXR) (AID 2283008)
How it was run: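 Transactivation by exogenous PXR–GAL4 fusion measured as reporter transcript induction after 24 h compound treatment of transfected human HepG2 cells. Read-out via RT-PCR and capillary electrophoresis of labelled fragments, fitted upward relative to DMSO.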

Sequence of Nuclear receptor subfamily 1 group I member 2 (Homo sapiens) (O75469 whole entry, looked up): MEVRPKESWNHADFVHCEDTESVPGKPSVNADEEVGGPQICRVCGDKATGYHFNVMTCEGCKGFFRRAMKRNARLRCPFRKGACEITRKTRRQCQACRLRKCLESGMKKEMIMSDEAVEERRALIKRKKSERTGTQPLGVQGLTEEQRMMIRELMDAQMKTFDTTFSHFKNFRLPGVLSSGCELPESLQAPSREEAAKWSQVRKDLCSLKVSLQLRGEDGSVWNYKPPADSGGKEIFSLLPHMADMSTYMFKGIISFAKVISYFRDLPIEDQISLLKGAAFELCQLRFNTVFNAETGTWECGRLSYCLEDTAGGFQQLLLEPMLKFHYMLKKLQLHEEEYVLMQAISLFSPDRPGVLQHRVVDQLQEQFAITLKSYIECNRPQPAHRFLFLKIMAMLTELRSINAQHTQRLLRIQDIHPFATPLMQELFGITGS

| Compound | outcome | AC50 |
| --- | --- | --- |
| CCCCCCCCCCCCCC(=O)O | inactive | – |
| CCCC(C)C=O (stereo not given) | inactive | – |
| CCCCCC(=O)OCCc1ccccc1 | inactive | – |
| CC(C)C[C@H]1C(=O)N2CCC[C@H]2[C@]2(O)O[C@](NC(=O)[C@@H]3C=C4c5cccc6[nH]c(Br)c(c56)C[C@H]4N(C)C3)(C(C)C)C(=O)N12 | – | 0.505 µM (active) |
| CC(C)(C#N)c1cc(Cn2cncn2)cc(C(C)(C)C#N)c1 | inactive | – |
| NCCCCCCN | inactive | – |
| CCC(C)CCCC(C)(C)O (stereo not given) | inactive | – |
| C=C(C)C1CCC(C)CC1O (stereo not given) | inactive | – |
| C=C(C)C(=O)Nc1ccc(Cl)c(Cl)c1 | – | 7.08 µM (active) |
| O=C1CCc2ccccc2O1 | inactive | – |
| O=C1O[C@@H]2[C@@H](O)[C@H](O)O[C@@H]2[C@H]1O | inactive | – |
| Nc1nc2ccc([N+](=O)[O-])cc2s1 | inactive | – |
| O=C(O)CCSCCC(=O)O | inactive | – |
| CCCCc1ccc(N)cc1 | inactive | – |
| NC(N)=NC(=O)c1nc(Cl)c(N)nc1N | inactive | – |
| CCc1ccc(C=O)cc1 | inactive | – |
| c1ccc(CCCc2ccccn2)cc1 | – | 18.6 µM (active) |

| Compound | outcome | AC50 |
| --- | --- | --- |
| Cc1ccc(C(C)C)cc1O | inactive | – |
| CC(C)=CCCC(C)CC=O (stereo not given) | inactive | – |
| CCCc1ccccc1O | inactive | – |
| CC(CN1c2ccccc2Sc2ccccc21)N(C)C (stereo not given) | – | 6.83 µM (active) |
| CC(C)=CCCC(C)=CCCC(C)=CCO | – | 10.2 µM (active) |
| CC(C)=CCC[C@H](C)CC=O | inactive | – |
| O=C(O)CCCCC1CCSS1 (stereo not given) | inactive | – |
| O=S(=O)(O)NC1CCCCC1 | inactive | – |
| COc1ccc(OC)c(OC)c1 | inactive | – |
| CCCC[n+]1ccccc1 | inactive | – |
| C=C(C)C(=O)OCCOC(=O)CC(C)=O | inactive | – |
| CCCC(=O)OCCC(C)CCC=C(C)C (stereo not given) | inactive | – |
| C=CC(=O)OCCOCCOCC | – | 40 µM (active) |
| COCCCOc1ccnc(CS(=O)c2nc3ccccc3[nH]2)c1C (stereo not given) | – | 4.77 µM (active) |
| COc1nc(C)nc(N)n1 | inactive | – |
| C=CC(=O)NCOCC(C)C | inactive | – |
